Bioassay records from PubChem BioAssay.
CHO-K1 Ca ag = counter-screen for M1 agonists: effect in parental CHO-K1 cells; Fluo-8 calcium fluorescence; scaled to maximal ATP response, vehicle zero; activation, % at 3 µM; 360,000 tested, 0.48% active; AID 602248; in the data active = activation above about 15%;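 note: untransfected CHO-K1 host cells lacking M1 receptor as counterscreen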
M1 ag = activates human CHRM1 receptor | P11229 | CHO-K1 hM1, Fluo-8 calcium fluorescence, agonist mode; 0% DMSO, 100% acetylcholine EC100 | activation, % at 3 µM | 360,000 tested, 0.33% active;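 active = activation above the run's mean compound activation plus 3 SD, cut at about 16% in these data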;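 note: peak over basal fluorescence ratio within a 140 s kinetic read after compound addition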
Target sequence (P11229 whole entry, looked up): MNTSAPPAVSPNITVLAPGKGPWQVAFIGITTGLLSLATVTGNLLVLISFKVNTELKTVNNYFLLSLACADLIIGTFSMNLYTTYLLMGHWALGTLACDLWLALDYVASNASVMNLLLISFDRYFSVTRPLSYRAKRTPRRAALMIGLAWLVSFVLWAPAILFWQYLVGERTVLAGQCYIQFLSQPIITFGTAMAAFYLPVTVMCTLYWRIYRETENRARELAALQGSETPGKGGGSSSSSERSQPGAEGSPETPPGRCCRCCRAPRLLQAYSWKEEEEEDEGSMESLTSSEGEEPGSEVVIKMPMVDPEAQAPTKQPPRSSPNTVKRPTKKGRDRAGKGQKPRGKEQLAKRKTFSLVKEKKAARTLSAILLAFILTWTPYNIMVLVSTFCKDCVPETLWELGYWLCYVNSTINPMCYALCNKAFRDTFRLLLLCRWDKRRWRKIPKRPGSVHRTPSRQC
CHRM1 antagonist = antagonists of human M1 muscarinic receptor; P11229; CHO-K1 hM1, Fluo-8 calcium fluorescence, ACh EC80 antagonist; inhibition, % at 3 µM; 360,000 tested, 1.3% active;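 active = percent inhibition above its own plate's cutoff, namely the mean of that plate's compound wells plus 3 SD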;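 note: peak over basal fluorescence ratio during 140 s after agonist addition; 0% = ACh EC80 plus DMSO and 100% = DMSO alone without agonist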
CHO-K1 Ca antag = M1 antagonist counterscreen hit in parental CHO-K1 cells; ATP-induced calcium, Fluo-8 fluorescence; inhibition, % at 3 µM; 360,000 tested, 0.6% active; AID 602250;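 active = inhibition above a per-plate cutoff, the plate's mean sample inhibition plus 3 SD, cut at about 24% in these data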;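 note: 0% = DMSO plus EC80 ATP and 100% = DMSO alone without ATP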
M1 PAM = positive allosteric modulators of human M1 muscarinic receptor | P11229 | CHO-K1 hM1, Fluo-8 calcium fluorescence, ACh EC20; 0% = ACh EC20, 100% = maximal ACh | activation, % at 3 µM | 360,000 tested, 0.088% active | AID 588819; in the data active = activation above about 19%, passing the limit was not always enough
CHO-K1 Ca PAM = nonselective activator or artifact in parental CHO-K1 calcium assay. ATP EC20, Fluo-8 calcium fluorescence; 0% at ATP EC20, 100% at ATP max. activation, % at 3 µM. 360,000 tested, 0.02% active. AID 602247;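 active = activation above the run cutoff, the mean activation of all test compounds plus 3 SD, cut at about 40% in these data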;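 note: peak over basal fluorescence ratio in a 140 s read after ATP addition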
Active calls of the source: *; . = no result shown. Shown are actives, neighbours in structure and some others; about 2.3% of the full set was active somewhere.

SMILES	CHO-K1 Ca ag	M1 ag	CHRM1 antagonist	CHO-K1 Ca antag	M1 PAM	CHO-K1 Ca PAM
Cc1cc(S(=O)(=O)N2CCOCC2)ccc1OCC(=O)NCc1ccccn1	2	-4	-10	-14	9	12
COc1ccc(CCC(=O)OCC(=O)Nc2sccc2C(N)=O)cc1OC	15	2	24	26*	-12	-15
Cc1ccc(NC(=O)C2CCCN(C3=NS(=O)(=O)c4ccccc43)C2)c(O)c1 (stereo not drawn)	0	-1	27	26*	-9	-16
CCN(CC)CCOC(=O)c1ccc(NC(=O)C2(c3ccccc3)CCCC2)cc1	2	-5	46*	-1	-19	19
CC(C)CN1C(=S)SC(C)(C)C1n1oc(=O)n(-c2ccccc2)c1=O (stereo not drawn)	0	-9	2	1	-5	5
COc1ccc(C(c2c(C)n(C)n(-c3ccccc3)c2=O)c2c(C)n(C)n(-c3ccccc3)c2=O)cc1OC	0	-3	-8	-3	7	0
COc1ccccc1NC(=S)NCC1CCCO1 (stereo not drawn)	-1	-3	5	24*	-2	-14
COC(=O)CSc1nc2c(c(=O)n(C)c(=O)n2C)n1CCCc1ccccc1	0	-2	-10	-10	-1	7
O=C(C[n+]1cc(-c2ccc(Cl)c(Cl)c2)n2c1CCC2)N1c2ccccc2Sc2ccccc21	0	-8	100*	-4	-27	26
O=C(COc1ccc(Cl)cc1Cl)Nc1ccc(CN2CCCCC2)cc1	5	-14	21*	-10	-35	11
CCc1sc(C(=O)Nc2ncccc2O)cc1C	0	5	-28	1	25*	8
CN1CCN(C(=O)CSc2nc(-c3ccncc3)ccc2C#N)CC1	1	-4	26*	19	-10	-1
O=[N+]([O-])c1cccc(-c2ccn[nH]2)c1	1	-2	-2	-6	31*	2
Cc1cc(C)n(-c2nc3c(c(=O)[nH]c(=O)n3C)n2CCc2ccccc2)n1	0	0	-3	5	3	4
OC[C@H]1O[C@@H](O[C@@H]2[C@@H](CO)O[C@@](O)(CO)[C@H]2O)[C@H](O)[C@@H](O)[C@H]1O	0	-1	-10	27*	-3	-14
CC1([N+](=O)[O-])COC(c2cccc3ccccc23)OC1 (stereo not drawn)	0	-2	11	26*	-9	-15
COc1cccc(-c2ccc(NC(=O)C3CCCN(Cc4cnc(C)n4C)C3)cc2)c1 (stereo not drawn)	6	-4	28	-6	-18	16
CC(=O)c1ccc(NC(=S)NCc2ccc(Cl)cc2Cl)cc1	16*	5	20	16	-8	-12
Cc1ccc(OCCn2cncn2)c([N+](=O)[O-])c1	19*	10	-8	-1	14	17
COc1ccc(Nc2nc3c(C)cccc3cc2C#N)c(OC)c1	1	-5	-6	-3	5	6
Clc1cccc(CN2CCC3CC2c2cc(N4CCCCC4)ccc23)c1 (stereo not drawn)	1	-5	-8	-16	3	12
CCOc1ccc(N(CC(=O)Nc2nccs2)S(=O)(=O)c2c(C)[nH]c(=O)[nH]c2=O)cc1	0	-2	12	4	1	-9
CCN(CC)CCN(Cc1cc2cc3c(cc2[nH]c1=O)OCO3)C(=S)NCCCOC	1	-7	-12	0	10	27
O=C(C[n+]1cccc(/C=N/O)c1)NC(=O)Nc1ccccc1	4	.	.	-12	.	15
CC1(C)C2CC=C(/C=N/NC(=S)Nc3cccnc3)C1C2 (stereo not drawn)	16*	-5	1	14	0	15
